Screens: PubChem BioAssay, several laboratories
PG9 binder – binders of HIV-1 gp120 antibody PG9, primary screen, biochemical, TR-FRET | HIV-1 gp120 / PG9 antibody interaction | TR-FRET gp120-PG9 antibody binding | inhibition, % at 6.7 µM | 0.43% of 360,000 active | AID 624416, 2012; in the data active = inhibition above about 8.5%
NR1D1 modulator – modulators of Rev-erb alpha DNA binding, primary screen, biochemical, FITC-DNA, fluorescence polarization, uHTS; 0.79% of 370,000 active; AID 1259318, 2017; activity, % at 10 µM; Nuclear receptor subfamily 1 group D member 1 (Homo sapiens), P20393; Rev-erbα–FITC-DNA binding, 90 min;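 active = activity above about 14%, limit read from the data; passing the limit was not always enough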;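 note: 0% = DMSO wells with 35 nM protein and 100% = DMSO wells with 750 nM protein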
ZTA DNA inh – blocks Epstein-Barr virus ZTA, an EBNA-1 counter-screen; inhibition, % at 11 µM; P03206; AID 2234; 0.15% of 320,000 active; ZTA-DNA binding, fluorescence polarization; in the data active = inhibition above about 33%
Target sequence (P03206 whole entry, looked up): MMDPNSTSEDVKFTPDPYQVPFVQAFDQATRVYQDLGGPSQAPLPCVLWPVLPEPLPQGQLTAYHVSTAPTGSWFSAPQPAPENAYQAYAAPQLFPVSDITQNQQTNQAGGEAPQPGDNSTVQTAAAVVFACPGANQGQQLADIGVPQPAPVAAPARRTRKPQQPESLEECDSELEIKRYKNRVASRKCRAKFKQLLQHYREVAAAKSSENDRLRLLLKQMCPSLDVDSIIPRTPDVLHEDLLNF
aDG glyco act – activators of alpha-DG glycosylation, primary screen, uHTS, Pro5-aDG cells, AlphaScreen | activation, % at 10 µM | alpha-DG glycosylation AlphaScreen (IIH6); 0% Pro5, 100% B10-LARGE cell signal | 0.22% of 360,000 active;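 active = activation of at least 8% versus controls, or a plate z-score of at least 8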;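 note: Pro5 are CHO cells carrying HIG-tagged alpha-DG that lacks glycosylation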
NCF1 inh – p47phox/p22phox peptide binding inhibitors, primary screen, biochemical, uHTS, NADPH oxidase regulatory subunit; fluorescence polarization, 2 h; inhibition, % at 24.7 µM; 0.53% of 220,000 active; AID 1274, 2008;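 active = inhibition above about 30%, limit read from the data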;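 note: 0% = p47phox with labelled peptide and 100% = labelled peptide alone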
Target sequence (P14598 whole entry, looked up): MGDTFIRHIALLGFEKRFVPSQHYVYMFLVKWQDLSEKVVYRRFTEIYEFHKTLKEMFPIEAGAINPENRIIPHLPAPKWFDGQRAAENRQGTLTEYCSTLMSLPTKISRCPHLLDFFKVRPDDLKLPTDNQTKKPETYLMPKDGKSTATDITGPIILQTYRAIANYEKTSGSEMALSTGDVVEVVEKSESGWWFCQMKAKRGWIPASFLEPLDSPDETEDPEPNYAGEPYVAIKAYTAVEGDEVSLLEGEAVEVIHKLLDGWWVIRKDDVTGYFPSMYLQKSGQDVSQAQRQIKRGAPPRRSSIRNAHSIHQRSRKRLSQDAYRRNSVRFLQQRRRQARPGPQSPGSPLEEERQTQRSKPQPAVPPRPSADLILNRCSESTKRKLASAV
EBNA-1 inhibitor – EBNA-1 DNA-binding inhibitors, primary screen, biochemical, fluorescence polarization. inhibition, % at 14.8 µM. 0.34% of 300,000 active; in the data active = inhibition above about 28%
NR1D1 mod conf – modulators of Rev-erb alpha DNA binding, confirmation, biochemical, FITC-DNA, fluorescence polarization, single point. 61% of 3,000 active. shares compounds with NR1D1 modulator. 90 min. AID 1259319, 2017. activation, % at 25 µM;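 active = activation at or above a set limit, or at least 3 SD above the negative control mean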;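 note: 0% = 35 nM protein with DMSO and 100% = 750 nM protein high control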
RORg DNA counter – modulation of RORgamma DNA binding, dose response, counter-screen for Rev-erb alpha modulator project, biochemical, fluorescence polarization, FITC-DNA | IC50, µM | AID 1259320, 2017 | shares compounds with NR1D1 modulator | 8% of 910 active | purified RORgamma protein-FITC-DNA binding;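 active = Compounds whose fitted half-maximal concentration for disrupting protein-DNA binding is below 10 micromolar; the record names Rev-erb in its text, so the target is in doubt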
* hit, by the source's call; i = inactive; · = no result given; ! = a repeat was not active. Shown are actives, neighbours in structure and some others; about 1.9% of the full set was active somewhere.

SMILES	PG9 binder	NR1D1 modulator	ZTA DNA inh	aDG glyco act	NCF1 inh	EBNA-1 inhibitor	NR1D1 mod conf	others
COc1ccc(-c2ccc(SCC(=O)NC3CCCCC3)nn2)cc1	-2	-1	0	0	·	1	·
CCOC(=O)c1sc(NC(=O)c2ccc(S(=O)(=O)N(CC)CC)cc2)nc1C	0	152*	1	0	-13	15	94*	RORg DNA counter=>40
O=C(CN1CCCc2ccccc21)NCc1ccccc1F	·	1	·	·	·	·	·
C=CCNC(=O)CN(C(=O)c1csc2ccc(Cl)cc12)c1cccc(Br)c1	·	-2	·	·	·	·	·
O=C(Nc1ccc2oc(-c3ccc(F)cc3)nc2c1)c1ccccc1F	6	41*	6	0	-23	3	25*
CCCCCCSc1ccc(-c2nc3cc(C)ccn3c2NC2CCCCC2)cc1	2	20*!	·	2	·	·	-2
CC#CC(=O)N[C@H]1CC[C@@]23CCCN2C(=O)CCC[C@H]3[C@H]1C	·	-1	·	·	·	·	·
O=C(CCCCCNc1nc(=S)[nH]c2ccccc12)NCc1ccccc1Cl	4	49*	2	·	6	1	17
Cc1ccc2cc(C#N)c(SCC(=O)NCc3ccco3)nc2c1	0	6	-5	0	-31	-19	·
Cc1ccc2c3c(c(SCC(=O)Nc4nccs4)nc2c1)CCCC3	·	·	·	·	-24	·	·
COc1cccc(N2CCN(CC(=O)NCc3ccccc3C)CC2)c1	·	-10	·	·	·	·	·
CCOC(=O)c1ccccc1NS(=O)(=O)c1ccc(OCC)cc1	2	0	-15	0	1	-2	·
Cc1ccc(-c2nc(NC(=O)c3ccc(S(=O)(=O)N(CCC#N)CCC#N)cc3)sc2-c2ccccc2)cc1	-2	26*	-22	0	3	-3	18*
CCC1CCCN1Cn1cnc2c([nH]c3ccccc32)c1=O (stereo not given)	-2	-1	3	0	23	14	·
Cc1ccccc1Cn1cc(NC(=O)CSc2nc3c(c(C(F)(F)F)n2)CCc2ccccc2-3)cn1	2	19*	7	1	-13	-4	9
CCOCCn1c(=NC(=O)c2ccc(S(=O)(=O)N3CCOCC3)cc2)sc2cc(S(N)(=O)=O)ccc21	-1	7	15	0	·	1	·
COc1ccc(/C=C2/SC(=O)N(CCC(=O)Nc3ccccc3)C2=O)cc1OC	-37	24*	-14	0	-12	-6	31*	RORg DNA counter=>40
CCOC(=O)c1sc(=NC(=O)c2cccs2)n(C)c1C	0	31*	-22	0	-7	13	15
COC(=O)c1ccc(C2C(C(=O)c3cc4ccccc4o3)=C(O)C(=O)N2CCN2CCOCC2)cc1 (stereo not given)	0	0	32	0	·	8	·
Cc1ccc(S(=O)(=O)N(CCc2ccccc2)CC(=O)N2CCOCC2)cc1	·	-7	·	·	·	·	·
CC1CC(OC(=O)c2ccccc2)CC(C)(C)N1 (stereo not given)	·	-1	·	·	·	·	·
CC(=O)OCC(=O)[C@@]1(O)CCC2C3CCC4=CC(=O)CC[C@]4(C)C3C(=O)C[C@@]21C (stereo not given in full)	·	-1	·	·	·	·	·
CCOCCCNc1nc2c(-c3ccccc3)nnn2c2ccccc12	-1	26*	4	0	-5	-4	7
CCOC(=O)N1CCC(n2c(SCC(=O)c3ccccc3)nc3ccsc3c2=O)CC1	-2	37*	0	0	3	-10	55*	RORg DNA counter=i
CC(=O)c1ccc(S(=O)(=O)N2CCC(NC(=O)Nc3cccc(F)c3)CC2)cc1	1	4	-7	0	-3	-1	·
SMILES	PG9 binder	NR1D1 modulator	ZTA DNA inh	aDG glyco act	NCF1 inh	EBNA-1 inhibitor	NR1D1 mod conf	others
CCC(C)C1NC(=O)C(CCN)NC(=O)C(NC(=O)C(CCN)NC(=O)C(NC(=O)C(CCN)NC(=O)CCCCC(C)C)C(C)O)CCNC(=O)C(C(C)O)NC(=O)C(CCN)NC(=O)C(CCN)NC(=O)C(C(C)CC)NC1=O (stereo not given)	·	1	·	·	·	·	·
CC1=C(C(=O)OC2CCCCCCC2)C(c2cc3c(cc2Br)OCO3)CC(=O)N1 (stereo not given)	1	23*	15	0	-11	0	30*
COC(=O)C1CCN(C(=O)CN2CCC(C(=O)c3ccc(C)cc3)CC2)CC1	·	0	·	·	·	·	·
COc1ccccc1Oc1ccc2c(c1)C(=O)N(c1ccccc1)C2=O	1	67*	12	0	8	-1	48*	RORg DNA counter=>40
Cc1ccccc1NC(=O)COC(=O)c1ccc2c(c1)OCCO2	0	1	·	0	·	·	·
OCCN1CCN(c2ncnc3ccc(Br)cc23)CC1	-1	-4	11	0	6	1	·
Cc1cccc(NC(=O)C2CCCN(c3nnc(-n4cccc4)s3)C2)c1C (stereo not given)	·	2	·	·	·	·	·
CSC1=C(C#N)C(c2ccccc2C)C(C#N)=C(N)N1 (stereo not given)	-3	27*	8	0	-3	1	14
OC[C@H]1OC([S-])[C@H](O)[C@@H](O)[C@@H]1O.[Au+] (stereo not given in full)	·	-30	·	·	·	·	·
COC(=O)[C@H](CC(C)C)N1Cc2nnn(CC3CCCCC3)c2-c2cc(F)ccc2S1(=O)=O	·	4	·	·	·	·	·
CCCCCC[n+]1ccccc1/C=C/c1ccc(N(C)C)cc1	-11	34*	·	1	·	·	37*	RORg DNA counter=i
O=C(COCc1ccccc1)N1CC[C@H]2[C@H](CCCN2Cc2ccccc2)C1	·	-3	·	·	·	·	·
CCOC(=O)CSc1nc(N)c(C#N)c(-c2cccs2)c1C#N	0	16*	13	0	-4	-5	21*
COc1ccc(CN2CCN(CCc3ccccc3)C(CCO)C2)c(O)c1 (stereo not given)	5	16*	5	0	4	6	-1
O=C(CCNC(=O)c1ccccc1)OCC(=O)c1cccc(Cl)c1	0	-1	-6	0	0	-9	·
Cc1ccc(N(C)c2nc(N)nc(N)c2N=O)cc1	-4	-21	·	·	·	·	·
